The results in this text go back to PubChem BioAssay (NCATS).

Molecules are shown by their SMILES. Results filed as inconclusive are left out. Calls of active or inactive are those of the source. Unless noted, calls come from the whole dose curve; as a rule, active = well fitted curve in the direction sought with a large enough effect; inconclusive = small, poorly fitted or top-dose-only effect, or another doubt; inactive = no such curve, though single readings can be large; an effect the other way counts as inactive or inconclusive.

For test [1], the target named is Lysosomal acid glucosylceramidase (Homo sapiens) (UniProt P04062). The experiment in a line: Glucocerebrosidase-p2 (AID 348; in the data active = potency below about 10 µM; note: potency is the fitted concentration of half-maximal effect). The conditions noted are these: purified GBA, blue fluorogenic substrate, 40 min. A digest of the protocol: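 Compounds titrated from 0.6 nM upwards against 0.2 nM enzyme in pH 5.9 citric acid/KH2PO4, taurocholate, tween-20; blue fluorogenic substrate 80 uM, 40 min room temperature, stopped and read Ex 365/Em 440 for AC50.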

The nature of test [2]: NFAT Signaling Pathway (AID 444; active = well fitted curve in either direction with a large enough effect, not every such curve was filed as active;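 note: carbachol stimulus at about its EC50 of 1 µM final; % is set by controls: 0 for no effect and ±100 for the full control effect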). To be noted: Jurkat NFAT-bla M1, carbachol, beta-lactamase ratio, 5 h; at 7.69 µM (top of the series) unless noted. A digest of the protocol:
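Jurkat cells with NFAT-driven β-lactamase reporter and co-expressed M1 receptor, stimulated with carbachol (final 1 uM, ~EC50), compound titration, 5 h at 37 °C. CCF4 loaded 1 h at RT; 460/530 nm ratio gave %activity and AC50.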

A short description of test [3]: Stat Signaling Pathway (AID 446; active = well fitted curve in either direction with a large enough effect, not every such curve was filed as active;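 note: ME-180 cervical cancer cells given 40 pM IL-6 alongside compound; SIE-controlled beta-lactamase reporter measured as 460/530 nm FRET emission ratio; % is set by controls: 0 for no effect and ±100 for the full control effect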). The conditions noted are these: ME-180 SIE beta-lactamase reporter, IL-6 stimulated, 5 h; at 7.69 µM (top of the series) unless noted. The gist of the method:
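IL-6/STAT signaling read in ME-180 cells via an SIE beta-lactamase reporter. Stimulus was 40 pM IL-6 (its AC50) for 5 hrs, so both activation and inhibition register.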

The target of test [4] is Glucocorticoid receptor (Homo sapiens) (UniProt P04150). As to the kind of experiment: GR-EFC Redistribution (AID 451; calls by dose curve; note: potency is the fitted concentration of half-maximal effect). The conditions noted are these: CHO-K1 GR-EFC translocation, beta-gal luminescence, 2 h. The gist of the method: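 CHO-K1 cells expressing nuclear EA and GR-ED fragments of b-gal; compounds titrated up to 46 uM final, 2 h at 37 C. GR nuclear translocation read as complemented b-gal luminescence after 1 h RT detection.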

For test [5], the target named is Mitogen-activated protein kinase 10 (Mus musculus) (UniProt Q61831). As to the kind of experiment: JNK3 AlphaScreen Assay (AID 530; active = well fitted curve in either direction with a large enough effect, not every such curve was filed as active;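 note: kinase came from lysate of stimulated human HepG2 cells; signal reports phosphorylation of biotinylated GST-cJun 1-79 at Ser73 with 10 µM ATP; % is set by controls: 0 for no effect and ±100 for the full control effect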). To be noted: JNK3 lysate, c-Jun phosphorylation; series mostly up to 57.1 µM. A digest of the protocol:
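Pre-activated (IL-1β/TNFα) JNK3 in HepG2 lysates phosphorylates biotin-GST-cJun(1-79), 10 uM ATP; anti-phospho-cJun(Ser73) AlphaScreen read at room temperature, pH 7.6 Tris buffer. Compounds pre-incubated 15 min as titrations.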

The target of test [6] is 3',5'-cyclic-AMP phosphodiesterase 4B (Homo sapiens) (UniProt Q07343). As to the kind of experiment: qHTS Assay for Inhibitors of PDE-IV (AID 607; active = well fitted activation curve with a large enough effect in the main read-out, with a control signal flat, not every such curve was filed as active; note: % of control where 0% means no effect). The conditions noted are these: HEK293 ACTOne CNG channel cells, membrane potential fluorescence; series mostly up to 22.9 µM. The gist of the method: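 Live HEK293 cells with a modified cyclic nucleotide-gated (CNG) channel report intracellular cAMP via membrane-potential dye fluorescence (ex 535/em 590 nm). Endogenous PDE-IV was targeted. Compounds were tested at up to 22.9 uM final; RO 20-1724 100 uM served as control.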

A short description of test [7]: qHTS Assay for Lipid Storage Modulators (AID 1519; calls by dose curve). The conditions noted are these: Drosophila S3 cells, BODIPY lipid droplet/cell ratio, laser cytometry, cells loaded with oleic acid; for activity change, negative = inhibition: at 57.5 µM (top of the series). A digest of the protocol:
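Cells seeded at 5,000 per well were treated with compounds over a concentration series and loaded with oleic acid (400 uM, as added). Lipid droplet fluorescence (488 nm excitation, 500-530 nm channel) was read by laser-scanning cytometry and normalized to 20 uM Triacsin C.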

Test [8] can be described thus: Primary qHTS for small molecule stabilizers of the endoplasmic reticulum resident proteome: Secreted ER Calcium Modulated Protein (SERCaMP) assay (AID 1508630). Note: % is set by controls: 0 for no effect and ±100 for the full control effect. The conditions noted are these: SH-SY5Y GLuc-SERCaMP (Gaussia luciferase released on ER calcium loss) secretion, thapsigargin, luminescence; series mostly up to 38.4 µM. The gist of the method: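 GLuc-SERCaMP-expressing SH-SY5Y cells, pretreated 16 h with compound, are challenged with thapsigargin to empty ER calcium stores; after 4 h, coelenterazine is added directly to the medium and luminescence is imaged.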

Test [9] in a line: AP1 Signaling Pathway (AID 357; active = well fitted curve in either direction with a large enough effect, not every such curve was filed as active). The conditions noted are these: ME-180 AP-1-bla reporter, EGF-induced, beta-lactamase ratio, 5 h; at 7.69 µM (top of the series) unless noted. The gist of the method: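 Beta-lactamase reporter under AP-1 response element, ME-180 background. Stimulus: EC50 EGF. Compound exposure 5 h, 37 °C. Detection: CCF4, 2.5 h RT, 460/530 nm. Values: AC50 from titration.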

Test [10] addresses Cytochrome P450 1A2 (Homo sapiens) (UniProt P05177). The experiment in a line: p450-cyp1a2 (AID 410; calls by dose curve; note: potency is the fitted concentration of half-maximal effect). The conditions noted are these: recombinant CYP1A2, luciferin-ME demethylation, luminescence; series mostly up to 57 µM. The gist of the method: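 Luminescent readout of luciferin formed from Luciferin-ME by human CYP1A2; data normalized against complete inhibition by 57 uM furafylline. Enzyme 20nM, substrate 100uM at Km, 100mM KPO4 buffer, 60 min reaction at room temperature.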

Test [11] deals with Glucocorticoid receptor (Homo sapiens) (UniProt P04150). The experiment in a line: GR-GFP Redistribution (AID 450;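 active = compounds whose dose series gives a full or clear partial fitted curve of increased nuclear translocation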; note: potency is the fitted concentration of half-maximal effect). To be noted: U2OS GR-GFP nuclear translocation, laser cytometry, 2 h.
Test [12] concerns the target Cytochrome P450 3A4 (Homo sapiens) (UniProt P08684). As to the kind of experiment: qHTS Assay for Inhibitors and Substrates of Cytochrome P450 3A4 (AID 884). Note: potency is the fitted concentration of half-maximal effect; nearly all actives have a fitted effect of over 50% in size. To be noted: recombinant CYP3A4, Luciferin-PPXE luminescence; series mostly up to 57.1 µM. A digest of the protocol: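 20 nM human CYP3A4 with 25 uM Luciferin-PPXE (at KM) in 200 mM KPO4, preincubated 10 min with compound; NADPH regeneration started a 60 min RT reaction. Luciferin detected by luminescence, normalized to 57 uM ketoconazole as full inhibition.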

For test [13] the target is unchanged. The experiment in a line: qHTS Assay for Activators of Cytochrome P450 3A4 (AID 885). Note: nearly all actives have a fitted effect of over 65% in size. The conditions noted are these: recombinant CYP3A4, Luciferin-PPXE luminescence, 60 min; series mostly up to 57.1 µM. The gist of the method: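 Quantitative HTS format: compounds preincubated with 20nM human CYP3A4 and Luciferin-PPXE substrate at KM, reaction started by NADPH regeneration, stopped after 60 min, luciferase luminescence read 20 min later.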

The nature of test [14]: Confirmation and Secondary Assay for Modulators of Hemoglobin Beta Chain Splicing at IVS2 705 locus (AID 930).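 Note: HeLa cells stably expressing the EGFP-705 splicing reporter; GFP fluorescence per well restored by corrected splicing of the IVS2-705 intron in EGFP; % of control where 0% means no effect.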 The conditions noted are these: HeLa EGFP-705 splicing reporter, GFP fluorescence, 48 h; series mostly up to 38.3 µM. The gist of the method:
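First, HeLa EGFP-705 cells are seeded at 500/well in Optimem with 2% FCS and left overnight. Next, compound or DMSO is added for 2 days. Finally wells are laser-scanned and total peak GFP intensity scored.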

Test [15] concerns the target Ubiquitin carboxyl-terminal hydrolase 1 (Homo sapiens) (UniProt O94782). As to the kind of experiment: Inhibitors of USP1/UAF1: Pilot qHTS (AID 504865). Note: nearly all actives have a fitted effect of over 35% in size. Note: potency is the fitted concentration of half-maximal effect. The conditions noted are these: purified USP1/UAF1, Ub-rhodamine cleavage fluorescence; series mostly up to 54.9 µM. A digest of the protocol: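 Deubiquitinase activity followed as kinetic rhodamine fluorescence release from 150 nM Ub-Rho. 1 nM USP1/UAF1 with compound, after 15 min room-temperature preincubation, in HEPES pH 7.8 buffer containing TCEP, EDTA, BSA and Tween-20.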

Test [16] is described as follows: Confirmation and Secondary Assay for Modulators of Hemoglobin Beta Chain Splicing at IVS2 654 locus (AID 910).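 Note: HeLa cells stably carrying EGFP split by mutant beta-globin IVS2-654 intron; % of control where 0% means no effect.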 The conditions noted are these: HeLa EGFP-654 splicing reporter, GFP fluorescence, 48 h; series mostly up to 38.3 µM. A digest of the protocol: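 HeLa cells stably expressing EGFP interrupted by β-globin IVS2-654 intron, seeded overnight in Opti-MEM/2% FCS, then treated 2 days at 37 °C. Restored splicing read as total peak GFP intensity per well by laser scanning cytometry (488 nm excitation, 500–520 nm emission); 500 nM antisense PNA as control.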

The nature of test [17]: qHTS Assay for Identification of Small Molecule Agonists for Hypoxia Response Element Signaling Pathway (AID 914; active = well fitted activation curve with a large enough effect in the signal ratio, with a control signal flat, not every such curve was filed as active; the % refers to the signal ratio; note: % of control where 0% means no effect). To be noted: ME-180 (cervical carcinoma) HRE-bla reporter, beta-lactamase ratio, CoCl2, 17 h; activation: stronger effect = higher value. The gist of the method: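 Positive modulation of EC50 CoCl2-induced hypoxia response element signaling is measured in ME-180 cells with a beta-lactamase reporter. Compounds are titrated, incubation runs 17 hours, and %Activity derives from the blue/green ratio.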

For test [18], the target named is Cytochrome P450 2C19 (Homo sapiens) (UniProt P33261). The experiment in a line: qHTS Assay for Inhibitors and Substrates of Cytochrome P450 2C19 (AID 899). Note: potency is the fitted concentration of half-maximal effect; nearly all actives have a fitted effect of over 60% in size. The conditions noted are these: recombinant CYP2C19, luciferin-H EGE luminescence; series mostly up to 57.1 µM. The gist of the method:
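Signal comes from luciferase acting on luciferin released by CYP2C19-mediated hydroxylation of Luciferin-H EGE, 10uM (KM). Assay mix: 5nM enzyme, 50mM KPO4; 60 min at 37C with NADPH regeneration. Data normalized against 57uM ketoconazole.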

Setting [19] is: measured here: cell count channel max response.
Setting [20] is: measured here: lipid channel max response.

Sequence of Ubiquitin carboxyl-terminal hydrolase 1 (Homo sapiens) (O94782 whole entry, looked up): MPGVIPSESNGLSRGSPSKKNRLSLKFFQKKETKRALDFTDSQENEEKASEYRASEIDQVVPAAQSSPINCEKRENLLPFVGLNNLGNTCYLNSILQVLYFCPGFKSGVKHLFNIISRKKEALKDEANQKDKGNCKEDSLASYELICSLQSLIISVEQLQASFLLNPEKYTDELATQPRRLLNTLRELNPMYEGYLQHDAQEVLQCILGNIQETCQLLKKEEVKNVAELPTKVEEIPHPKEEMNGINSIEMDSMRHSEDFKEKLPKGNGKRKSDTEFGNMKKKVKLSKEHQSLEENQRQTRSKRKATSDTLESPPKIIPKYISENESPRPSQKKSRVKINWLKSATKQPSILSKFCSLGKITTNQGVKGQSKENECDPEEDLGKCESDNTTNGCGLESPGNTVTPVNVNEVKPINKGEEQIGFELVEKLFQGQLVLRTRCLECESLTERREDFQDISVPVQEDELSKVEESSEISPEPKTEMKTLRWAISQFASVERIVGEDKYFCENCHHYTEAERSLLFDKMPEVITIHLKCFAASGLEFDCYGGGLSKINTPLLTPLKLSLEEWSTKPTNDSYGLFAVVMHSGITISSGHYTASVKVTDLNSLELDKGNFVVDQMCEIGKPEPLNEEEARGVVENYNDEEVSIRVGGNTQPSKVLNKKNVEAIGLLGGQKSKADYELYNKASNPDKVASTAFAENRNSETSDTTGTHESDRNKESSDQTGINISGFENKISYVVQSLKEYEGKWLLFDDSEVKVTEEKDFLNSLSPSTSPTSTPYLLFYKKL
Sequence of Glucocorticoid receptor (Homo sapiens) (P04150 whole entry, looked up, the tested form may be a part): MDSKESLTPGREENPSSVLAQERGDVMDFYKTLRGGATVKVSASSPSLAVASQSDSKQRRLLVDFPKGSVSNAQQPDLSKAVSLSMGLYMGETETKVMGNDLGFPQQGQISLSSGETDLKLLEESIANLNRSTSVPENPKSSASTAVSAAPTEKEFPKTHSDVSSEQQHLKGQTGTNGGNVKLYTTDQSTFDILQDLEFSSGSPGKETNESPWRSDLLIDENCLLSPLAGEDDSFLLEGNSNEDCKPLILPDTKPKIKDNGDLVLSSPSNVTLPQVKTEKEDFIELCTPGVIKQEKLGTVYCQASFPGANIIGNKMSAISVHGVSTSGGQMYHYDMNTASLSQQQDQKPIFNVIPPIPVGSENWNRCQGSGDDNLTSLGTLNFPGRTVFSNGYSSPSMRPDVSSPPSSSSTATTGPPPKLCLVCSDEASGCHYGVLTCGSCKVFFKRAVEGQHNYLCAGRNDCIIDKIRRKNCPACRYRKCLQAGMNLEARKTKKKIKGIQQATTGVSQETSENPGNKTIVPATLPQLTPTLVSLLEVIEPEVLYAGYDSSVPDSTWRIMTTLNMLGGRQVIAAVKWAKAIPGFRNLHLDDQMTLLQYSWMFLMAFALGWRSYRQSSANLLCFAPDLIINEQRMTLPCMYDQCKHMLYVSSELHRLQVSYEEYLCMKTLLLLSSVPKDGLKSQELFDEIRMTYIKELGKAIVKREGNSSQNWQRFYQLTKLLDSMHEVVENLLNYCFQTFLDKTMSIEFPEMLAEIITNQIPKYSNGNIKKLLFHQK
Sequence of Cytochrome P450 1A2 (Homo sapiens) (P05177 whole entry, looked up): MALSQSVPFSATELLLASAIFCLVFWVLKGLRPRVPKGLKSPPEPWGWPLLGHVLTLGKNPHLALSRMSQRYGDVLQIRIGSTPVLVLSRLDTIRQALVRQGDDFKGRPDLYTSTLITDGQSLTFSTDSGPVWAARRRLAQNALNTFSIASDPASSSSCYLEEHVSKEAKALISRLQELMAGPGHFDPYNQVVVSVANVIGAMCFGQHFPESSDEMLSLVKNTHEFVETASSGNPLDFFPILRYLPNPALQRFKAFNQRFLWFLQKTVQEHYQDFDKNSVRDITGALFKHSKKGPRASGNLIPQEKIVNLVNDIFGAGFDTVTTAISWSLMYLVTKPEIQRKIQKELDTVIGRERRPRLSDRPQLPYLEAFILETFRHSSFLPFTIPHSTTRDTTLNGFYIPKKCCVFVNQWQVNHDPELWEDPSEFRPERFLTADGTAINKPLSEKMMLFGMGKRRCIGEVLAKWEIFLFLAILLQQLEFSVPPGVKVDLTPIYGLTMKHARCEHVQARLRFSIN
Sequence of Cytochrome P450 3A4 (Homo sapiens) (P08684 whole entry, looked up): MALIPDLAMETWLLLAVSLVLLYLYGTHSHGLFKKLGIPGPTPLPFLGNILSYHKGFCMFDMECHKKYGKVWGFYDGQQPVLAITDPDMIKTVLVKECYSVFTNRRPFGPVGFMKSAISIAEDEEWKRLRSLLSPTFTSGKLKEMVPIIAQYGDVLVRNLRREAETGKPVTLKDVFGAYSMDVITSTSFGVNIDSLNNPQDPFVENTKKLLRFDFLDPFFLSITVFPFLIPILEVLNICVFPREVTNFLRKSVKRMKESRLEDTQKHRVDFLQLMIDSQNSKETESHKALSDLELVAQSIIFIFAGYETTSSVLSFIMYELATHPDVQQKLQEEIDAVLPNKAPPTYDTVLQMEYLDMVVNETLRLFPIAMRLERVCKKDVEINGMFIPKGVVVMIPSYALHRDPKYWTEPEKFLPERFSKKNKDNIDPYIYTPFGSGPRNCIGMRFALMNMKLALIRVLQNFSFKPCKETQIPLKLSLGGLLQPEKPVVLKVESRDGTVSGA
Sequence of 3',5'-cyclic-AMP phosphodiesterase 4B (Homo sapiens) (Q07343 whole entry, looked up): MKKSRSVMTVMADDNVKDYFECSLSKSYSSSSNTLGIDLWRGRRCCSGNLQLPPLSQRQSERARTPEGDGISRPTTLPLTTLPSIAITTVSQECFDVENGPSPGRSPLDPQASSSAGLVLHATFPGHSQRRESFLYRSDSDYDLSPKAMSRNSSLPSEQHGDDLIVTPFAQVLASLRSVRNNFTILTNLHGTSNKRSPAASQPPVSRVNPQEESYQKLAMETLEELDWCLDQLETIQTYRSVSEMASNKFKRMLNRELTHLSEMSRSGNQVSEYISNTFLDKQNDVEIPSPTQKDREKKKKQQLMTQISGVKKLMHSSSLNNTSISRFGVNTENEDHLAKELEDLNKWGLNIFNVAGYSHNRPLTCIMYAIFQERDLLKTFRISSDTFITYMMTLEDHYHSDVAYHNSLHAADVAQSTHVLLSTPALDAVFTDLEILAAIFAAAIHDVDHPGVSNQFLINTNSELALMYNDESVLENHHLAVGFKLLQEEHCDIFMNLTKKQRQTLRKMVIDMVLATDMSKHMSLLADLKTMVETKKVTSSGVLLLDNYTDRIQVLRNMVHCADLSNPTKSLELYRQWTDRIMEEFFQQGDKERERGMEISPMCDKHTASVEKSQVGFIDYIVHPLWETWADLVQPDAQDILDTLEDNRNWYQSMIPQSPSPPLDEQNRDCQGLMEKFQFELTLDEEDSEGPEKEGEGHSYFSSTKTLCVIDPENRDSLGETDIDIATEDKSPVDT
Sequence of Lysosomal acid glucosylceramidase (Homo sapiens) (P04062 whole entry, looked up): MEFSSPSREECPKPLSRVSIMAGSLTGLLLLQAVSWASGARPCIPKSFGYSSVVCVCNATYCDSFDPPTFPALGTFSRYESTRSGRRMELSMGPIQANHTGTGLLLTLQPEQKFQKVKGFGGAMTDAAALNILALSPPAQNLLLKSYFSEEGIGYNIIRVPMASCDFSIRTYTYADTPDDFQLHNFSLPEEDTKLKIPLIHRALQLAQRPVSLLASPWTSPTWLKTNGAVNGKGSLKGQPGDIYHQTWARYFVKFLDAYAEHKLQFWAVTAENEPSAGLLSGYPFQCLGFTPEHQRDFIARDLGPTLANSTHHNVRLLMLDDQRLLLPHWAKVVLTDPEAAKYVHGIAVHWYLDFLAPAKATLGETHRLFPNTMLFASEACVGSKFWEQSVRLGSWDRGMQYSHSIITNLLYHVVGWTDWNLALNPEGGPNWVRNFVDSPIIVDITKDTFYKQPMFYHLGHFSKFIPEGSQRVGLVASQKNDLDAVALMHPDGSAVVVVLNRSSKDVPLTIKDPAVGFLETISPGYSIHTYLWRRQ
Sequence of Cytochrome P450 2C19 (Homo sapiens) (P33261 whole entry, looked up): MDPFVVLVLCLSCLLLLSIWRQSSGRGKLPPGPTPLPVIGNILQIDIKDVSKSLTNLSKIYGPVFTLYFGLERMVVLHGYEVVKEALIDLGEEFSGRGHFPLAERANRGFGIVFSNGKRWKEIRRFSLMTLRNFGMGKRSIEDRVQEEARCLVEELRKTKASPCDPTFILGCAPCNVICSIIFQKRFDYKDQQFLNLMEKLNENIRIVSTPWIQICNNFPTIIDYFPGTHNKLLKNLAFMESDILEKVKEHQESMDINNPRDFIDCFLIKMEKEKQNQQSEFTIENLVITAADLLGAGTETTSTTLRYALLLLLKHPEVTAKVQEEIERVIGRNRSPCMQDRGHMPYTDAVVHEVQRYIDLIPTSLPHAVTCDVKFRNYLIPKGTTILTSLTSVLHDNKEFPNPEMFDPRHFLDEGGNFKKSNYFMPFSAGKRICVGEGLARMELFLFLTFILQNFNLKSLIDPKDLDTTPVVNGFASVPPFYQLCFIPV

For `Cn1cccc1C(=O)N1CCC[C@@]2(CCN(c3ncccn3)C2)C1`, the Potency is > 11.4 µM (inactive) in [1] and > 46 µM (inactive) in test [4]. In addition, the results for the activity change, negative = inhibition in test [2] and in test [7] were -9.56% (inactive) and 1.1% (inactive), respectively. In addition, the activity, negative = inhibition in test [3] was -1.27% (inactive). Besides, the Potency entry in test [5] and in [6] was “inactive” in each case. The max response in [7] (setting [19]) was -6.2%; in test [7] (setting [20]), -1.14%. Besides, in test [8], the outcome was inactive.
`CN(C)C(=O)c1ccc(-c2cncnc2NCc2cccs2)cc1`: the activity change, negative = inhibition in [9] is 8.21% (inactive); in test [2], 6.04% (inactive); in test [7], 6.52% (inactive). For the same compound, the Potency in [10] was 20 µM (active); in test [11], > 46 µM (inactive); in test [4], > 46 µM (inactive); in test [12], 3.16 µM (active). In [3], the activity, negative = inhibition is 17.8% (inactive). In addition, the Potency result in test [5], in test [6], in test [13] and in [15] was “inactive” in each case. In addition, the call in test [14] and in test [8] was inactive. In addition, the max response turned out to be 22.2% in [7] (setting [19]) and 27.8% in test [7] (setting [20]).
`CS(=O)(=O)Nc1cccc(-c2nccc(-n3ccnc3)n2)c1`: the activity change, negative = inhibition in test [9] was -9.45% (inactive); in test [2] it was -0.156% (inactive); in test [7] it was 2.72% (inactive). For the same compound, the Potency in [10] was 0.2 µM (active); in [11], > 46 µM (inactive); in test [4], > 46 µM (inactive); in test [12], 1.58 µM (active). For the same compound, in [3], the activity, negative = inhibition is 0.985% (inactive). Also, the Potency result in [5], in [6], in test [13], in test [16] and in test [15] was “inactive” each time. The activation in [17] is -11.9% (inactive). The outcome in test [14] and in test [8] was inactive. Further, the max response in [7] (setting [19]) came out at 1.42%; in test [7] (setting [20]), 5%.
For the compound `c1ccc(Nc2ncnc3ccc(-c4cccnc4)cc23)cc1`, the Potency in [1] was > 11.4 µM (inactive); in test [10], 0.0794 µM (active); in test [11], > 46 µM (inactive); in [4] it was > 46 µM (inactive); in [12], 2.51 µM (active). In addition, in [3], the activity, negative = inhibition was 19.3% (inactive). Further, the Potency entry in test [5], in test [6], in [13] and in [16] was “inactive” throughout. In addition, the outcome in test [14] and in [8] was inactive. Moreover, in test [7], the activity change, negative = inhibition was 7.8% (inactive). The max response in test [7] (setting [19]) is -20.7%; in test [7] (setting [20]), -13.8%.
Regarding `FC(F)(F)c1ccccc1-c1nccc(NCc2ccccc2)n1`, the activity change, negative = inhibition is -1.94% (inactive) in [9], -3.71% (inactive) in test [2] and 6.15% (inactive) in [7]. For the same compound, the Potency in test [10] was 12.6 µM (active); in test [11] it was > 46 µM (inactive); in test [4], > 46 µM (inactive); in [18], 6.31 µM (active); in test [15], 6.31 µM (active). Further, the activity, negative = inhibition in test [3] was -13.7% (inactive). The Potency entry in test [5], in test [13] and in test [16] was “inactive” in each case. Further, the compound was classed as inactive in test [14] and in test [8]. Besides, the max response in test [7] (setting [19]) is 0.814%; in [7] (setting [20]) it was 5.46%.
For the compound `COc1ccc(C(=O)N2CCC3(CCCN(C(c4ccccc4)c4ccccc4)C3)CC2)cc1`, the values for the Potency in test [1] and in test [4] were > 11.4 µM (inactive) and > 46 µM (inactive), respectively. For the same compound, in [3], the activity, negative = inhibition is 18.3% (inactive). Also, the Potency entry in [5] is “inactive”. In addition, the activity change, negative = inhibition in test [7] was -5.74% (inactive). Besides, the figures for the max response in test [7] (setting [19]) and in [7] (setting [20]) were 2.37% and -2.89%, respectively. Moreover, in test [8], the result was inactive.
